About 7,900 targets were measured; listed, in parts, are those with a hit and a random draw of the rest. About 0.6% of all pairs of compound and target were hits.
Compound: CC(=O)c1cnc2ccc(-c3cc(Cl)c(O)c(Cl)c3)nc2c1N[C@H]1CC[C@H](CN(C)C)CC1
Test: log2 fold change, soluble protein after heating vs DMSO (PISA); higher = thermal stabilisation; K562 cells, 10 uM, 30 min; active = over 0.2 and 3.5 SD of the protein, either way, in both replicates (recomputed)
In short: (§1)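 K562 cells (2×10^6 cells/mL) were treated with 10 μM compound for 30 min, and aliquots were heated for 3 min over 48°C-58°C. Pooled aliquots were extracted in PBS with 0.5% NP-40 at 4°C, and the supernatant after 21,000xg for 90 min was measured by TMTpro 16plex LC-MS/MS with channel sums equalised. Reported thermal stability, relative to control samples and from duplicates, is a log2 fold change.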

Chain of UniProt O95363 (O95363 whole entry, looked up): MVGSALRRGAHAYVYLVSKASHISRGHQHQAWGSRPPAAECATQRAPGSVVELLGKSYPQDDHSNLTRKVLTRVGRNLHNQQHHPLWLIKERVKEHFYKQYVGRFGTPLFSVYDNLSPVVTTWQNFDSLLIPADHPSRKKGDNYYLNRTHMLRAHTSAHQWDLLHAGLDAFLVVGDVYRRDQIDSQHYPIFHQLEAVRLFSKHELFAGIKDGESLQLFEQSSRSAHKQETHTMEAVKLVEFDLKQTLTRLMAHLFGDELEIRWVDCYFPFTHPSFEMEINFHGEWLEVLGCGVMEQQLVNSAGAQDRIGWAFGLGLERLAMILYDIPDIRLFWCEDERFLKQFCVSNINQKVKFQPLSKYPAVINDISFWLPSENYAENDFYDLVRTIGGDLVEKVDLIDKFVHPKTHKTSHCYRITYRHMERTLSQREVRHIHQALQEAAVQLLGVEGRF
Chain of UniProt Q9NZC3 (Q9NZC3 whole entry, looked up): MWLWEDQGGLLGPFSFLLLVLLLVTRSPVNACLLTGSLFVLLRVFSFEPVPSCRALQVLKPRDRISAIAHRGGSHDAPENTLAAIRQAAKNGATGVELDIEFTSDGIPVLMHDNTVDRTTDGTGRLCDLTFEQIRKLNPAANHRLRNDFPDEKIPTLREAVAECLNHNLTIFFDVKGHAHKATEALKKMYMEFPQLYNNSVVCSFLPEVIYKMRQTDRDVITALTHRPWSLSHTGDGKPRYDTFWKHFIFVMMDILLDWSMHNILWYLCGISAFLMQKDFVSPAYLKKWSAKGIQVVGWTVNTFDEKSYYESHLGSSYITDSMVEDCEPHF
Chain of UniProt P15976 (P15976 whole entry, looked up): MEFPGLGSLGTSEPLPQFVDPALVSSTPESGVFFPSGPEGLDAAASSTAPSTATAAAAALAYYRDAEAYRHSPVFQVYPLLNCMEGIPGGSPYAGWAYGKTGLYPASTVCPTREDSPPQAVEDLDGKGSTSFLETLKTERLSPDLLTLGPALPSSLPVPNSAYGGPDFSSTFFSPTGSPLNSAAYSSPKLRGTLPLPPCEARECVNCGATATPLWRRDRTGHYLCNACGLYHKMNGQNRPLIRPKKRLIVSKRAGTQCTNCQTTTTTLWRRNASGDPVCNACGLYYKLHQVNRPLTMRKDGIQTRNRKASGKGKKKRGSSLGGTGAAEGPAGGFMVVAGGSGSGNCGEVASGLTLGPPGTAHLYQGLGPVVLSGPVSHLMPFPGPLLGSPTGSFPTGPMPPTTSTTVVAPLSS
Chain of UniProt P21333 (P21333 whole entry, looked up): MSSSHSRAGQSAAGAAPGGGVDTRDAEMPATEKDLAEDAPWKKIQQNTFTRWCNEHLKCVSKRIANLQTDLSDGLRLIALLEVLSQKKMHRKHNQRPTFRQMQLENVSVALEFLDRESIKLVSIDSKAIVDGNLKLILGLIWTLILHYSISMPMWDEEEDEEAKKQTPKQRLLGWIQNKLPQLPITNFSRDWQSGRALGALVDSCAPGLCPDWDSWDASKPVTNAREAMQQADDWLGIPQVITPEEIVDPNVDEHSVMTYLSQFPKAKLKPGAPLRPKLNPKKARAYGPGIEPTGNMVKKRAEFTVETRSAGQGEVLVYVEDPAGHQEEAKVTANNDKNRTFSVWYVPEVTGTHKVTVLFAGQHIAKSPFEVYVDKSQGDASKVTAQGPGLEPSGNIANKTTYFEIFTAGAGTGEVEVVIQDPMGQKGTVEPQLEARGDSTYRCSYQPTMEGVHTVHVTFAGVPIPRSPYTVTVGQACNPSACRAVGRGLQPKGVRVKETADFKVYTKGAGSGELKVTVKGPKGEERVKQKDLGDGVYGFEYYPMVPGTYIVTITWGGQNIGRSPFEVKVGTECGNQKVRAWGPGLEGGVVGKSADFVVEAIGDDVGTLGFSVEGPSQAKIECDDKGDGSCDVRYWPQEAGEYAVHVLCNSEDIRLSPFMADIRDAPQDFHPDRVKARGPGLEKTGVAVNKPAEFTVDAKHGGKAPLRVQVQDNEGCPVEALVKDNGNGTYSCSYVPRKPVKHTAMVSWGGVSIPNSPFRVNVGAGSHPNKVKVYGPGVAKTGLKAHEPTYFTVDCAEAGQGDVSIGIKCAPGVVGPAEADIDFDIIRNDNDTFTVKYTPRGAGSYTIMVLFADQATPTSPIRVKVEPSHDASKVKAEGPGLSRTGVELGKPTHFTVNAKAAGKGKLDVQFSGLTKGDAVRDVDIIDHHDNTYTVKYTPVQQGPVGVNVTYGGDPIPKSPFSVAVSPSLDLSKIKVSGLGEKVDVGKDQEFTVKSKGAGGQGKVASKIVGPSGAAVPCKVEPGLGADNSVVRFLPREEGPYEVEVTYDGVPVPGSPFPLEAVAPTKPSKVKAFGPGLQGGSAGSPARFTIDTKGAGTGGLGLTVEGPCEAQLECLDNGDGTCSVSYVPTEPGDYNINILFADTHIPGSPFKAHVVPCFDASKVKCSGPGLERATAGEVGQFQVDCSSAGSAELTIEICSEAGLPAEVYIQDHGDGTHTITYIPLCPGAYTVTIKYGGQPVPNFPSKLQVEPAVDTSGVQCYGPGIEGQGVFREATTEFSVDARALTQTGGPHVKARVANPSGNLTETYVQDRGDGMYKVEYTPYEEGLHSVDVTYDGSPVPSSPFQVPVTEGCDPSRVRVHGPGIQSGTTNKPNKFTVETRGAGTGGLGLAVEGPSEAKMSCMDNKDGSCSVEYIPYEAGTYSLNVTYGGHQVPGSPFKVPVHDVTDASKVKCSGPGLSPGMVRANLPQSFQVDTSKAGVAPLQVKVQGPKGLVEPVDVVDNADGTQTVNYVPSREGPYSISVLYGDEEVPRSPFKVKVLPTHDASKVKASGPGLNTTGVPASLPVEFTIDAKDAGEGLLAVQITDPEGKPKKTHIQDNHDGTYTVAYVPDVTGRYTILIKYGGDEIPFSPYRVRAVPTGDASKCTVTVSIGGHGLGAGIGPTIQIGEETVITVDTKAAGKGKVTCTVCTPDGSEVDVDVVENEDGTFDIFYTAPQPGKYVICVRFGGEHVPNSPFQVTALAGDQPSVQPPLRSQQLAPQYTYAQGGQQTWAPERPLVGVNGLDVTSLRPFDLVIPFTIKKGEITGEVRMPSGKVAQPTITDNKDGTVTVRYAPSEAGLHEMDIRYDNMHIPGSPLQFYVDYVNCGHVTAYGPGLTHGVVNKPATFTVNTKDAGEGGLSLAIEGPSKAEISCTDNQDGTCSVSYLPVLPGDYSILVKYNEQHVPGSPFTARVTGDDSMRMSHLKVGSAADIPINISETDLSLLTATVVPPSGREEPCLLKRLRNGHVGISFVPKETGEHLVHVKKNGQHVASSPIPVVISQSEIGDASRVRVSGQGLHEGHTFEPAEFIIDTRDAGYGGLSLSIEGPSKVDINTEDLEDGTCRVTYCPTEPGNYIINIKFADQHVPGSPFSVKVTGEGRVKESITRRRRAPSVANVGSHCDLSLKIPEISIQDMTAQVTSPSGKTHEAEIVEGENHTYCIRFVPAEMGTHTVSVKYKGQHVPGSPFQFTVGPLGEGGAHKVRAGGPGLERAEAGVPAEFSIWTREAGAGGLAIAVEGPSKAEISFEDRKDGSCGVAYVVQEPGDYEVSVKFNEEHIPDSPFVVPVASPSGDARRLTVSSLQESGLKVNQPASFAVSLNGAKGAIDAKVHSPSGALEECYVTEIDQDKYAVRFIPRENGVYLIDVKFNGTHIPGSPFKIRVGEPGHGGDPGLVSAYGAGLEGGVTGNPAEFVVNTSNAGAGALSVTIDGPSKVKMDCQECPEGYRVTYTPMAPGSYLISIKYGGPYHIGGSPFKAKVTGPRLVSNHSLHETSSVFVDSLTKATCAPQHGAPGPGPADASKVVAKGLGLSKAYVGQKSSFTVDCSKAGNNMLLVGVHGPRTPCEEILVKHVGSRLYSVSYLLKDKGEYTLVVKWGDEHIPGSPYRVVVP
Chain of UniProt P50213 (P50213 whole entry, looked up): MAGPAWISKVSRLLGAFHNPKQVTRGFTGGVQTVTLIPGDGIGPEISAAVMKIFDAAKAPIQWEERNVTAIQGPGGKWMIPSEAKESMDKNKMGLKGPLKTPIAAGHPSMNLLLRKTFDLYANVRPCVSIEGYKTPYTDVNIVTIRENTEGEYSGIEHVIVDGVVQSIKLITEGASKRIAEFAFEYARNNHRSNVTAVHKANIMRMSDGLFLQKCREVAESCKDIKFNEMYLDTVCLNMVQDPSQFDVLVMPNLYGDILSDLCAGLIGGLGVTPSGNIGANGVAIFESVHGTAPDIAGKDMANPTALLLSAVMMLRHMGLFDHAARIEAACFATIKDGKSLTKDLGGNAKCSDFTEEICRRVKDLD
Chain of UniProt P52655 (P52655 whole entry, looked up): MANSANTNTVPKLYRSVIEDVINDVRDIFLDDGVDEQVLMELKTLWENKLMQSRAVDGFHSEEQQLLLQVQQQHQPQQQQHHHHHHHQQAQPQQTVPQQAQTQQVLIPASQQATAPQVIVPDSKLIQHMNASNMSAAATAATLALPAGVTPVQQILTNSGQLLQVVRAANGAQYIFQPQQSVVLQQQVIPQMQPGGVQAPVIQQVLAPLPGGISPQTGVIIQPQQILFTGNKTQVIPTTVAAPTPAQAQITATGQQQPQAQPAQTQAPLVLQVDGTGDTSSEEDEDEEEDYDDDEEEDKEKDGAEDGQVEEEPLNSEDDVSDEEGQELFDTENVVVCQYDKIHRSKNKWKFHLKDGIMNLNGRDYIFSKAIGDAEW
Chain of UniProt Q96HJ9 (Q96HJ9 whole entry, looked up): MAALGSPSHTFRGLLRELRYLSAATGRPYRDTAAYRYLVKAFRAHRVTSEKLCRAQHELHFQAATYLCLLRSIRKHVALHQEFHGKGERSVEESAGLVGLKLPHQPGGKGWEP
Chain of UniProt O60725 (O60725 whole entry, looked up): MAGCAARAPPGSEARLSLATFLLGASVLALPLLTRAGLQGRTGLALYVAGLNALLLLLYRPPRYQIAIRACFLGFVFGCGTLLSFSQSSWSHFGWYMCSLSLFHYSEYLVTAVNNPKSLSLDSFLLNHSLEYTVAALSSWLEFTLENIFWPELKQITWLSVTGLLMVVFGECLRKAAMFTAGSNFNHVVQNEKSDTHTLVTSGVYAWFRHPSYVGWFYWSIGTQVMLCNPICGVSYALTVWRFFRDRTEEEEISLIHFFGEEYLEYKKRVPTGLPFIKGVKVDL

Row | Target | log2 fold change
1 | FLNA (UniProt P21333) | 0.031 (inactive)
2 | H2AFX (UniProt P16104) | 0.044 (inactive)
3 | GTF2A1 (UniProt P52655) | 0.013 (inactive)
4 | GATA1 (UniProt P15976) | 0.051 (inactive)
5 | GALNT1 (UniProt Q10472) | -0.002 (inactive)
6 | FMC1 (UniProt Q96HJ9) | 0.066 (inactive)
7 | GDE1 (UniProt Q9NZC3) | -0.009 (inactive)
8 | IDH3A (UniProt P50213) | -0.008 (inactive)
9 | FARS2 (UniProt O95363) | -0.05 (inactive)
10 | FYB1 isoform 3 (UniProt O15117) | -0.193 (inactive)

Compound: CC(C)(C)Cn1c(N)nc2ccc(-c3[nH]c(C(C)(C)C)nc3-c3ccc(F)cc3)nc21 [ralimetinib]
Test: as above
In short: as §1

Row | Target | log2 fold change
11 | FKBP3 (UniProt Q00688) | 0.001 (inactive)
12 | GPX4 (UniProt P36969) | 0.01 (inactive)
13 | HEXA (UniProt P06865) | -0.062 (inactive)
14 | HECTD1 (UniProt Q9ULT8) | 0.054 (inactive)
15 | GLUD2 (UniProt P49448) | 0 (inactive)
16 | GBF1 (UniProt Q92538) | 0.017 (inactive)
17 | HIKESHI (UniProt Q53FT3) | -0.305 (active)
18 | HBZ (UniProt P02008) | -0.052 (inactive)
19 | HIP1 (UniProt O00291) | -0.003 (inactive)
20 | HADHB (UniProt P55084) | 0.068 (inactive)
21 | GTPBP6 (UniProt O43824) | 0.039 (inactive)
22 | GOLPH3 (UniProt Q9H4A6) | -0.005 (inactive)
23 | GSTO1 (UniProt P78417) | 0.021 (inactive)
24 | GYG1 (UniProt P46976) | 0.176 (inactive)
25 | ICMT (UniProt O60725) | 0.163 (inactive)
26 | FANCD2 isoform 1 (UniProt Q9BXW9) | -0.082 (inactive)
27 | GMEB1 (UniProt Q9Y692) | 0.01 (inactive)

Row | Target | log2 fold change
28 | GALNT2 (UniProt Q10471) | 0.014 (inactive)
29 | GCC2 (UniProt Q8IWJ2) | 0.131 (inactive)
30 | HAX1 (UniProt O00165) | 0.026 (inactive)
31 | GGT7 (UniProt Q9UJ14) | -0.046 (inactive)
32 | HDAC7 isoform 5 (UniProt Q8WUI4) | -0.123 (inactive)
33 | HSPA8 (UniProt E9PK54) | -0.161 (inactive)
34 | HIST2H3A (UniProt Q71DI3) | 0.292 (inactive)
35 | FLNA (UniProt P21333) | 0.035 (inactive)
36 | H2AFX (UniProt P16104) | 0.193 (inactive)
37 | GTF2A1 (UniProt P52655) | -0.142 (inactive)
38 | GATA1 (UniProt P15976) | 0.041 (inactive)
39 | GALNT1 (UniProt Q10472) | 0.101 (inactive)
40 | FMC1 (UniProt Q96HJ9) | -0.098 (inactive)
41 | GDE1 (UniProt Q9NZC3) | 0.02 (inactive)
42 | IDH3A (UniProt P50213) | -0.085 (inactive)
43 | FARS2 (UniProt O95363) | -0.004 (inactive)
44 | FYB1 isoform 3 (UniProt O15117) | 0.308 (inactive)

— the supplement of paper PMC10849652
